The source made the active and inactive calls.

One assay concerns the target Albumin (Bos taurus) (UniProt P02769). Put plainly: compounds binding labelled BSA control protein – biochemical, small-molecule microarray, Alexa647 label, 635/667 nm fluorescence, artefact control for SMM control protein annotation, profiling panel (AID 1118).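 Note: score merges 667 nm emission intensity and signal-to-noise per printed compound spot.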 The settings on record: BSA-A647 binding, fluorescence 635 nm, higher = more signal.
A short description of assay [1]: probe aXIP binding to arrayed compounds – biochemical, NeuroSMM set, 635/667 nm fluorescence, primary screen (AID 1119).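 Note: probe is the protein aXip251-270 applied at 1 µg/mL to compound-printed slides; binding of probe to printed compounds measured as 667 nm fluorescence plus signal to noise.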 The settings on record: small-molecule microarray, higher = more signal, called active from +8 up or from −8 down.
Assay [2] in a line: probe aNOTCH3 binding on compound microarray – biochemical, small-molecule microarray, 635/667 nm fluorescence, primary screen (AID 1120).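 Note: probe is a biotin-tagged antibody raised against NOTCH3 rather than NOTCH3 protein; score merges spot fluorescence near 667 nm with spot signal to noise.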 The settings on record: higher = more signal.
The nature of assay [3]: probe aNOTCH2 binding on compound microarray – biochemical, small-molecule microarray, 635/667 nm fluorescence, primary screen (AID 1121).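 Note: score merges feature fluorescence read at 667 nm with its signal to noise.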 The conditions noted are these: higher = more signal.
Assay [4] concerns the target Carbonic anhydrase 2 (Homo sapiens) (UniProt P00918). Description: compounds binding carbonic anhydrase 2 – biochemical, small-molecule microarray, Alexa647-labelled CAII, profiling panel (AID 1122). The settings on record: CAII-A647 binding fluorescence, higher = more signal.
A short description of assay [5]: COS7 lysate on small-molecule microarray, probe aHis, 635 nm (AID 1123).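 Note: z-score combines 667nm fluorescence intensity with signal-to-noise per printed compound spot.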 The settings on record: COS7 cell lysate, fluorescence, higher = more signal.
Assay [6] can be described thus: probe aLAP1 signal on lysate-treated microarray – cell lysate, small-molecule microarray, COS7 lysate, primary screen (AID 1124).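 Note: lysate comes from COS7 cells expressing LAP1 and is applied at 0.3 µg/mL; score merges spot fluorescence near 667 nm with signal-to-noise over triplicate slides.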 The settings on record: probe aLAP1, fluorescence, higher = more signal.
The next assay deals with Sam68 (KHDRBS1). Put plainly: compounds binding KHDRBS1 protein – biochemical, small-molecule microarray, 635 nm fluorescence, primary screen (AID 1125).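 Note: score merges 667 nm channel intensity with signal to noise over triplicate slides.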 The conditions noted are these: higher = more signal.
The test system of assay [7] is Chordin-like protein 2 (CHRDL2). Put plainly: compounds binding chordin-like 2 – biochemical, small-molecule microarray, 635 nm fluorescence, primary screen (AID 1126).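 Note: printed compound slides probed with Chrdl2 protein at 4 µg/mL for 1 h at 4 C; score merges 667 nm emission intensity with signal to noise over three replicate slides.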 The conditions noted are these: fluorescence 635 nm, higher = more signal.
Assay [8] has as its target Concanavalin-A (Canavalia ensiformis) (UniProt P02866). Put plainly: compounds binding concanavalin A lectin – biochemical, small-molecule microarray, Alexa647 label, 635 nm, artefact control for SMM control protein annotation, primary screen (AID 1127).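 Note: z combines 667 nm emission intensity with signal-to-noise across three replicate slides.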 The conditions noted are these: ConA-A647 binding fluorescence, higher = more signal.
Assay [9] in a line: compounds binding Alexa647 anti-His antibody – biochemical, small-molecule microarray, 635 nm fluorescence, artefact control for SMM control protein annotation, primary screen (AID 1128).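 Note: score merges feature fluorescence with signal-to-noise for each printed compound spot.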 The conditions noted are these: higher = more signal.
The test system of assay [10] is Human papillomavirus type 1a E7 protein (residues 1-88). Description: HPV1a E7 small-molecule binders, primary screen, biochemical, small-molecule microarray, residues 1-88, 635 nm (AID 1129). The conditions noted are these: small-molecule microarray binding, fluorescence 635 nm; higher = more signal.
Assay [11] deals with Focal adhesion kinase 1 (Homo sapiens) (UniProt Q05397). Put plainly: PTK2 protein binding on printed compound slides – biochemical, small-molecule microarray, 635/667 nm fluorescence, BSA, DTT, primary screen (AID 1130).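 Note: composite of spot emission at 667 nm and signal to noise over triplicate slides.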 The conditions noted are these: 635 nm fluorescence, higher = more signal.
Chain of Focal adhesion kinase 1 (Homo sapiens) (Q05397 whole entry, looked up): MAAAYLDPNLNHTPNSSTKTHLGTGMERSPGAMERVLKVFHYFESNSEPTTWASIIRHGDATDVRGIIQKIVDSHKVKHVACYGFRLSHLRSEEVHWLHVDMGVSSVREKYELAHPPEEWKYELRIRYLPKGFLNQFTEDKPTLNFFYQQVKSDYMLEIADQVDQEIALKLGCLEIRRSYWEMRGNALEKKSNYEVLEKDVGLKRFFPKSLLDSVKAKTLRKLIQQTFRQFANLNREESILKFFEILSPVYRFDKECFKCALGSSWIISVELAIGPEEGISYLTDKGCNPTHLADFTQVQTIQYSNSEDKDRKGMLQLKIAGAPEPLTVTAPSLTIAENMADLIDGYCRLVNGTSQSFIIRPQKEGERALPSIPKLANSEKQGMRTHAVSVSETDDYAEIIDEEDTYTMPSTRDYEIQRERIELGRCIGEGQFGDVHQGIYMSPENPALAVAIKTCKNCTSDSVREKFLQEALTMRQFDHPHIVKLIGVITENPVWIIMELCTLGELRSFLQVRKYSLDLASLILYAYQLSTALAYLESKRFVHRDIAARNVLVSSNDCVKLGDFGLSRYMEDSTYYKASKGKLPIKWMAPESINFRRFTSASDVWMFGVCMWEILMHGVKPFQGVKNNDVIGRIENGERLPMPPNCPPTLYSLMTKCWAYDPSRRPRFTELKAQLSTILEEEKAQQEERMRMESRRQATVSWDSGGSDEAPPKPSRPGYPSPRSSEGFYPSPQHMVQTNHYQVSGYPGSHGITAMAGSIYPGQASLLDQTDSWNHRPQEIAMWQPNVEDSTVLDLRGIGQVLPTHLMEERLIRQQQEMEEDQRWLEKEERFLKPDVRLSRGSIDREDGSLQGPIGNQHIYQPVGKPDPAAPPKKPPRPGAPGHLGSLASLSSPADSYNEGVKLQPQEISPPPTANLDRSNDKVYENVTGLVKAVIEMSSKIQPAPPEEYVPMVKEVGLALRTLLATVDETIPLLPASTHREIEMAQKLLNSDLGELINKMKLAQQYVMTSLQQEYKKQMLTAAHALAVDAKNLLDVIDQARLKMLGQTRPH
Assay [12] has as its system Fibrinogen (Alexa647-labelled). Put plainly: Alexa647-fibrinogen binding to printed small molecules – biochemical, small-molecule microarray, 635/667 nm fluorescence, artefact control for SMM control-protein annotation, profiling panel (AID 1131).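 Note: z-score merges 667 nm fluorescence with per-spot signal-to-noise over triplicate slides.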 The settings on record: fibrinogen-A647 binding fluorescence, higher = more signal.
The target of assay [13] is Follistatin (Homo sapiens) (UniProt P19883). Description: FST protein binding to printed compounds – biochemical, small-molecule microarray, 635/667 nm fluorescence, primary screen (AID 1132). The conditions noted are these: 635 nm fluorescence, higher = more signal.
Chain of Follistatin (Homo sapiens) (P19883 whole entry, looked up): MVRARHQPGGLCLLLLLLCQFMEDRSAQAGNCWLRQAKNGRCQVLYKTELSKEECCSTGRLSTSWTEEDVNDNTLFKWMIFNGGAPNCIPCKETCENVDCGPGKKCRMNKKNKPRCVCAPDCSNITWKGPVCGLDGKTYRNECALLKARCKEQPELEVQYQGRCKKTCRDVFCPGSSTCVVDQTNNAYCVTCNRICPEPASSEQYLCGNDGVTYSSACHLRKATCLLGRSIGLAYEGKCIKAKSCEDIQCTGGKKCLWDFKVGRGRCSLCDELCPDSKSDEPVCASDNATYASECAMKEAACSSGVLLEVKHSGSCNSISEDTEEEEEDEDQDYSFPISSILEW
Assay [14] concerns the target Fibroblast growth factor 2 (Homo sapiens) (UniProt P09038). Description: basic fibroblast growth factor binding to printed compounds – biochemical, small-molecule microarray, 635/667 nm fluorescence, primary screen (AID 1133). The conditions noted are these: FGF2, fluorescence 635/667, higher = more signal.
The nature of assay [15]: JC-1 mitochondrial potential readout, lung cancer cells – cell-based, A549, JC-1 fluorescence, basal, 24 h, 100 nL, profiling panel (AID 1138).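 Note: A549 lung adenocarcinoma cells under basal conditions with no added stimulus; test concentration not given here.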 The settings on record: higher = more signal.
For another assay, the system named is Lefty1. Description: Lefty1 protein binding to printed compounds – biochemical, small-molecule microarray, 635/667 nm fluorescence, primary screen (AID 1139). The settings on record: fluorescence 635/667, higher = more signal.
Assay [16] relates to wheat germ agglutinin (Triticum aestivum), Alexa647-labelled. Put plainly: Alexa647-WGA lectin binding to printed small molecules – biochemical, small-molecule microarray, 635/667 nm fluorescence, artefact control for SMM control-protein annotation, profiling panel (AID 1140).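 Note: score merges 667 nm feature emission with signal to noise over triplicate slides.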 The settings on record: WGA-A647 binding, 635 nm fluorescence, higher = more signal.
Assay [17] has as its target Luciferin 4-monooxygenase (Photinus pyralis) (UniProt P08659). Put plainly: inhibition of purified Photinus pyralis luciferase – biochemical, luminescence, purified enzyme, 2006 set, primary screen (AID 1141).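 Note: cell-free assay with purified firefly luciferase at 100 ng per well in PBS; test concentration not given here.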 The conditions noted are these: purified firefly luciferase, SteadyGlo luminescence, 30 min; higher = more signal, called active from +8 up or from −8 down.

Chain of Fibroblast growth factor 2 (Homo sapiens) (P09038 whole entry, looked up): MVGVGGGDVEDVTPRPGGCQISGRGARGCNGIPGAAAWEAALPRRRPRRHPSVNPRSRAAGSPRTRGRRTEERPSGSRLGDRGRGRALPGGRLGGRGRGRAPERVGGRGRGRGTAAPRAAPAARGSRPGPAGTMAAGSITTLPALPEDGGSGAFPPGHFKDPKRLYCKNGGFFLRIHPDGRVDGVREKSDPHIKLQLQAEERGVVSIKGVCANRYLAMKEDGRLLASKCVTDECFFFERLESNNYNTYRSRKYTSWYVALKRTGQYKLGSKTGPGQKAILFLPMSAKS
Chain of Luciferin 4-monooxygenase (Photinus pyralis) (P08659 whole entry, looked up): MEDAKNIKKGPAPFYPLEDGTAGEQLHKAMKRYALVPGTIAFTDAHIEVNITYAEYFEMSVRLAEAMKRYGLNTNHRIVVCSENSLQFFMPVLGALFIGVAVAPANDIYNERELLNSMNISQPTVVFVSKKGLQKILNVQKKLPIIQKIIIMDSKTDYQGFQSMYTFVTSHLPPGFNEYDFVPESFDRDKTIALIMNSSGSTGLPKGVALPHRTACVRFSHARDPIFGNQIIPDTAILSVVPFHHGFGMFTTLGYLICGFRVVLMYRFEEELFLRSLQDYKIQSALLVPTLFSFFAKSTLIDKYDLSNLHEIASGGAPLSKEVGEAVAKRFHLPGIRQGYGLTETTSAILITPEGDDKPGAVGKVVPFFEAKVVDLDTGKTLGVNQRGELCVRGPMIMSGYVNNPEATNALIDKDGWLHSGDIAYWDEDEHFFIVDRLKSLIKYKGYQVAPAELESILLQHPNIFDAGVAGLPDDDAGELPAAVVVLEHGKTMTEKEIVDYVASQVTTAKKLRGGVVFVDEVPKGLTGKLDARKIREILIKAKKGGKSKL
Chain of Concanavalin-A (Canavalia ensiformis) (P02866 whole entry, looked up): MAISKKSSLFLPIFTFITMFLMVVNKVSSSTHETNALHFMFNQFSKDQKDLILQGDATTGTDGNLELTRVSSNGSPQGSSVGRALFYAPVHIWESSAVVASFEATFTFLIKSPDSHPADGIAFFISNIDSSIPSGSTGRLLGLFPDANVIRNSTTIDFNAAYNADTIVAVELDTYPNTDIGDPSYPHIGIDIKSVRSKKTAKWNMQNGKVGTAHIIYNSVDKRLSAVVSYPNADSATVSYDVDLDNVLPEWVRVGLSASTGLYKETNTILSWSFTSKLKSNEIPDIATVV
Chain of Albumin (Bos taurus) (P02769 whole entry, looked up): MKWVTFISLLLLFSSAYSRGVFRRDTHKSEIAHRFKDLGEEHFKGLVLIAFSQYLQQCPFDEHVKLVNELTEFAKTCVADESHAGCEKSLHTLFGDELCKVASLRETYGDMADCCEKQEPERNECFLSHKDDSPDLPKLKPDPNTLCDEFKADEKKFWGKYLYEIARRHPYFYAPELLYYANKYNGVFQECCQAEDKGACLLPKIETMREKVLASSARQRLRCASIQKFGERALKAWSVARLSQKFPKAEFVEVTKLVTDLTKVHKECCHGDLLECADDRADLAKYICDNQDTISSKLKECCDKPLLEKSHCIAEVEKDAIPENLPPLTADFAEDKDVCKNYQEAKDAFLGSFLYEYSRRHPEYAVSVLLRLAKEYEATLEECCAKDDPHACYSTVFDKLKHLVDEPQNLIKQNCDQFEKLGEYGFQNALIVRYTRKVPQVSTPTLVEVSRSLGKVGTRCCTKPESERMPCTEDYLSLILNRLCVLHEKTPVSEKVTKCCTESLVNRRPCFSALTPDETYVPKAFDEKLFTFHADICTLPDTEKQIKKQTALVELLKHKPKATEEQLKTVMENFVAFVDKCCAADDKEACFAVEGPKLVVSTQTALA

`CC(CCC(=O)OC[C@H]1O[C@H](C#Cc2ccccc2)C=C[C@@H]1Oc1ccc(C)cc1)=NOC(C)CN1CCCc2nc(C)c(C)cc21` (stereo not given in full): the composite z-score with Albumin (Bos taurus) was 0.412; in assay [2], -0.0647; in assay [3], -0.0793; in assay [4], -0.0994; in [5], 1.12; in [6], -0.114. The composite z-score with Sam68 (KHDRBS1) was found to be 1.14; in [7] it was 0.281; in assay [8], 0.924; in assay [9] it was 1.09; in assay [10] it was 0.886; in [11], 0.659. Further, the composite z-score in assay [12] is 0.564; in assay [13] it was 0.686; in assay [14], 0.507; in the assay on Lefty1 it was 0.596; in [16], 0.418. Also, the composite Z-score in assay [1] was -0.266 (inactive). Further, the values for the z-score in [15] and in assay [17] were 0.238 and 0.0139 (inactive), respectively.

Regarding `COc1ccc(COC(=O)NN=C2C[C@@H](O)[C@@H](O)[C@@H]3[C@@H]4C(=O)N(C[C@@H]5CCCO5)C(=O)[C@@H]4CC[C@H]23)cc1`, the composite z-score with Albumin (Bos taurus) was 0.533; in assay [2], 0.0562; in assay [3], -0.0811; in assay [4] it was -0.283; in assay [5] it was 0.121; in [6] it was -0.341. Further, the composite z-score is -0.624 in the assay on Sam68 (KHDRBS1); 0.144 in [7]; -0.826 in assay [8]; -0.156 in assay [9]; -0.309 in [10]; 0.0444 in [11]. Also, the composite z-score in assay [12] is -0.269; in [13], -1.13; in assay [14], -0.902; in the assay on Lefty1, -1.1; in assay [16] it was 0.128. In assay [1], the composite Z-score is -0.713 (inactive). Moreover, the z-score was -0.252 in assay [15] and 0.917 (inactive) in assay [17].

Take `CC(CCN1CCCc2nc(C)c(C)cc21)=NO[C@H](C)c1cn([C@@H]2COC[C@H]2O)nn1`: the composite z-score is -0.392 with Albumin (Bos taurus); 0.106 in assay [2]; -0.0741 in assay [3]; 0.25 in [4]; -0.205 in [5]; 0.58 in assay [6]. Further, the composite z-score in the assay with Sam68 (KHDRBS1) is 1.32; in assay [7], 0.854; in [8] it was 0.351; in assay [9], 0.652; in [10], 0.793; in assay [11] it was 1.19. For the same compound, the composite z-score was determined as 0.704 in [12]; 0.622 in [13]; 0.743 in [14]; 0.764 in the assay on Lefty1; 0.205 in assay [16]. The composite Z-score in assay [1] is 0.37 (inactive). Besides, the z-score in [15] is -0.0769; in assay [17] it was 0.711 (inactive).

In the case of `C[C@@H]1CC[C@H]2C(=O)N3[C@@H](CC[C@@H](C)[C@@H]3c3ccc(Br)cc3)C(=O)N2[C@H]1c1ccc(Br)cc1`, the composite z-score in the assay with Albumin (Bos taurus) was 0.213; in assay [2], 0.0462; in assay [3] it was 0.224; in [4], -0.161; in assay [5], 0.246; in assay [6] it was -0.0873. The composite z-score with Sam68 (KHDRBS1) was 0.31; in assay [7], 0.391; in assay [8], 0.344; in assay [9] it was 0.0399; in [10], -0.0695; in assay [11] it was -0.104. The composite z-score in assay [12] is 0.122; in assay [13], 0.301; in assay [14], 0.13; in the assay on Lefty1, 0.52; in assay [16] it was -0.0219. Besides, in [1], the composite Z-score was -0.119 (inactive). Moreover, the z-score in assay [15] was 1.48; in assay [17] it was -0.199 (inactive).

`CCc1cc2c(nc1CC)CCN(CCC(C)=NO[C@@H]1O[C@H](COC(C)=O)[C@@H](OC(C)=O)[C@H](OC(C)=O)[C@H]1OC(C)=O)C2`: the composite z-score with Albumin (Bos taurus) was 0.314; in [2] it was 0.105; in [3] it was -0.0527; in assay [4] it was 0.0275; in [5], 1.34; in [6] it was 0.388. Moreover, the composite z-score is 1.32 in the assay on Sam68 (KHDRBS1); 0.922 in assay [7]; 0.571 in assay [8]; 0.0815 in assay [9]; 0.286 in assay [10]; 0.0487 in assay [11]. The composite z-score in [12] turned out to be 0.816; in [13], 1.03; in assay [14], 0.559; with Lefty1, 1.42; in assay [16] it was 0.167. Besides, the composite Z-score in assay [1] was -0.0798 (inactive). Moreover, the z-score was -0.766 in assay [15] and 1.03 (inactive) in assay [17].

Values taken from PubChem BioAssay.
